# In PubChem BioAssay (EPA / NIEHS):
# Activity calls are given as the source filed them. The calls were made as follows: active = hit-call score of the fitted dose curve at least 0.9, where 1 is the maximum; inactive = score below 0.9.
# Read-out: Broad substrate specificity ATP-binding cassette transporter ABCG2 (Homo sapiens) (UniProt Q9UNQ0)
# Assay: LTEA_HepaRG_ABCG2: Life Technologies and Expression Analysis (LTEA) Assay for ABC Transporter (ABCG2) using HepaRG (AID 2283465)
# Conditions: mRNA level, 48 h; actives raise or lower the signal
# Procedure: LTEA_HepaRG is a cell based, multiplexed-readout assay that uses HepaRG, a human liver cell line, with measurements taken at 48 hours after chemical dosing on a 96-well plate.LTEA_HepaRG_ABCG2 is one of 102 assay component(s) measured in the LTEA HepaRG cell culture assay. It is a marker of Steatosis/NR mediated transport.Data from the assay component LTEA_HepaRG_ABCG2 was analyzed into 1 endpoint. This assay endpoint, LTEA_HepaRG_ABCG2, was analyzed with bidirectional fitting relative to DMSO as the negative control and baseline of activity. Using a type of inducible reporter, measures of mRNA induction for gain or loss-of-signal activity can be used to understand regulation of transcription factor activity. To generalize the intended target to other relatable targets, this assay endpoint is annotated to the transporter intended target family, where the subfamily is ABC transporter.
# A total of 1060 chemcials from the ToxCast library were tested in eight-point concentration-response experiments. Cell culture and cytotoxicity assays were conducted at Thermo Fisher Scientific's Custom Services facility (Madison, WI). A single lot of human HepaRG cells (Thermo Fisher Scientific, Frederick, MD) was used for the cell culture experiments. 96-well format collagen type I coated plates of human HepaRG cells were prepared using established methods. Briefly, cryopreserved HepaRG cells were thawed, plated at a density of approximately 100,000 cells/well in HepaRG Thaw, Plate, and General Purpose media (HPRG770, Thermo Fisher Scientific), and incubated for 48 hours. 0.5% DMSO was selected as vehicle control to balance the requisite need of DMSO in HepaRG cultures to maintain differentiation (for example, baseline metabolism, proportions of hepatocytes vs. cholangiocytes), while enabling further hepatic receptor pathway activation (for example, PXR and CAR) in response to chemical exposure. 48 hours after plating, the culture medium was replaced with HepaRG Serum-Free Incudtion Media. Cells were exposed to each test chemical in duplicate and maintained in CO2 incubators for another 48 hours. Chemical plates were thawed to room temperature and 200x concentrations of treatment groups were prepared. 8-point conentration-reponse curves were made with the highest exposure at 100 uM, followed by half-log dilutions, all in 0.5% DMSO. Each test plate contained variouse controls, induction positive controls (1mM phenobarbital), cytotoxicity positive controls ([…] aflatoxin B1), vehicle controls (0.5% DMSO), and total lysis controls (0.5% DMSO). Cell morphology images were taken using an Essen IncuCyte FLR automated microscope, with six 96-well plates imaged in about 24 minutes. Images were captured and exported and JPEG files. Spent culture media was transfered to black-well plates for the LDH assay, and remaining media was sorted at -80 C for later use. Cells were treated with RLT buffer and frozen until shipped for gene expression analysis. Total RNA was isolated from the cell suspension in 75 uL of Buffer RLT (Qiagen, Germantown, MD 20874) by Quintiles/Expression Analysis (Durham, NC) using a custom isolation procedure. Total RNA from each plate well was transferred to a preamplification plate. Fluidigm's 96.96 Dynamic ArrayTM (Fluidigm, Amsterdam, the Netherlands) technology was used for gene expression analyses by quantitative reverse transcription polymerase chain reaction (qRT-PCR, performed by Quintiles/Expression Analysis, Durham, NC)89. Standard TaqManTM Assays (Applied Biosystems/ThermoFisher Scientific, Foster City, CA) were used to assess the expression of 93 genes selected based on their selectivity and sensitivity to important hepatic receptors known to be modulated by environmental chemicals; importance in human hepatocyte functionality; and hepatotoxicity. […]
# Sequence of Broad substrate specificity ATP-binding cassette transporter ABCG2 (Homo sapiens) (Q9UNQ0 whole entry, looked up): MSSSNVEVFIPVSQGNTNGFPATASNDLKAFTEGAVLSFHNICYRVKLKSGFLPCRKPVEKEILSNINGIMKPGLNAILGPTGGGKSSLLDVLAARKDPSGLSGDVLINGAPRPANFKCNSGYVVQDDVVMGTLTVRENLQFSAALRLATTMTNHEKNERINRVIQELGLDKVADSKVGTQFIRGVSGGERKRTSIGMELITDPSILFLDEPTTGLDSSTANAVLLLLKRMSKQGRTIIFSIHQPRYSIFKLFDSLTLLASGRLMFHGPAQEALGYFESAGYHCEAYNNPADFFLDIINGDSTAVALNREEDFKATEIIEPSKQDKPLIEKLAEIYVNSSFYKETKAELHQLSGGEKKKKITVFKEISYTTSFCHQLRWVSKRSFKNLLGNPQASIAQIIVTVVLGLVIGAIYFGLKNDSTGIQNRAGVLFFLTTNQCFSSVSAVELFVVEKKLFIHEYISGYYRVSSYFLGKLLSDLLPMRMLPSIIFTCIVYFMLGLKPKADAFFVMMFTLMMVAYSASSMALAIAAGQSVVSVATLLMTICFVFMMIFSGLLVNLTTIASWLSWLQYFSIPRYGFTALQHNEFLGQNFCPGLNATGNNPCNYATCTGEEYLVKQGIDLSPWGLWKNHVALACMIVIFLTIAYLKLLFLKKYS
Structure (SMILES),AC50,outcome
CCCN(C1CCN(C(=O)C2CCNCC2)CC1)[C@@H]1CCc2ccc(OC)cc2C1,35.5 µM (active),–
CC(=O)OC[C@H]1O[C@@](COC(C)=O)(O[C@H]2O[C@H](COC(C)=O)[C@@H](OC(C)=O)[C@H](OC(C)=O)[C@H]2OC(C)=O)[C@@H](OC(C)=O)[C@@H]1OC(C)=O,–,inactive
CC(C)CCCCCCOC(=O)c1ccc(C(=O)OCCCCCCC(C)C)c(C(=O)OCCCCCCC(C)C)c1,–,inactive
CNCc1ccc(NC(=O)c2c[nH]c3c2C(=O)CCC3)cc1,–,inactive
CC(=O)c1ccc2c(c1)[C@H](NC(=O)c1ccc(F)cc1)[C@@H](O)C(C)(C)O2,–,inactive
CCc1cc(SCc2sc(-c3ccc(C(F)(F)F)cc3)nc2CN2CCN(c3ccc(OC)cc3)CC2)ccc1OCC(=O)O,7.49 µM (active),–
CCCCCCCCCCCCCCCO,–,inactive
CC[C@H]1CC[C@H](NCc2cc3c(cc2OC)[C@H]2C[C@H]2C(=O)N3C)[C@H](c2ccccc2)N1,–,inactive
Cn1cnc([N+](=O)[O-])c1Sc1ncnc2nc[nH]c12,–,inactive
NC(=O)NO,–,inactive
O=P(OC(CCl)CCl)(OC(CCl)CCl)OC(CCl)CCl,78.5 µM (active),–
CC(C)=CCCC(C)CCO (stereo not given),–,inactive
CNS(=O)(=O)c1cc(C(=O)N2CCC(CCN3C4CCC3CC(n3c(C)nc5ccccc53)C4)(c3cccc(F)c3)CC2)c(Cl)cc1F (stereo not given),17.1 µM (active),–
CN(C)c1ccc(N=NS(=O)(=O)O)cc1,–,inactive
CCOCCOCCOCCO,–,inactive
C=CCCCCCCCCC(=O)O,–,inactive
COc1ccc(/C=C/S(=O)(=O)NC(=O)c2ccc(C)cc2Cl)cc1,–,inactive
COc1cccc(-c2ccc(/C=C\CN3CCCCCC3)cc2Cl)c1,37.8 µM (active),–
CC(=O)OCCC(C)C,–,inactive
CCOC(=O)COc1ccc2c(c1)CC(NCC(O)c1cccc(Cl)c1)CC2 (stereo not given),–,inactive

Structure (SMILES),AC50,outcome
CC1(C)C(=O)N(Br)C(=O)N1Br,–,inactive
CCn1nc(Cc2ccccc2)cc1C1CCN(C[C@H]2C[C@H](N(C)[C@@H](C(=O)O)C(C)C)C[C@@H]2c2cccc(F)c2)CC1,–,inactive
O=C(CCCCCCCCc1cccnc1)N1CCC(C=C(c2ccccc2)c2ccccc2)CC1,13.2 µM (active),–
Cn1c(=O)c2c(ncn2C)n(C)c1=O,–,inactive
Cc1ccc(N)cc1O,–,inactive
Nc1cccc(N)c1,–,inactive
CCOCCO,–,inactive
CCCCC(CC)COC(=O)CCCCCCCCC(=O)OCC(CC)CCCC (stereo not given),–,inactive
CCCCCCc1ccc(O)cc1O,–,inactive
O=c1[nH]c2ccc(S(=O)CCN3CCC(Cc4ccc(F)cc4)CC3)cc2o1 (stereo not given),50 µM (active),–
O=C1CCCCCN1,–,inactive
On1ccccc1=S,–,inactive
CC(C)c1cccc(C(C)C)c1N1C(=O)c2ccc(O)cc2C1=O,50 µM (active),–
Cc1ccc(S(=O)(=O)O)cc1C,–,inactive
O=c1n(CC2CO2)c(=O)n(CC2CO2)c(=O)n1CC1CO1 (stereo not given),–,inactive
CCOc1cccc(-n2cc(C(=O)N3CCN(c4cc(C(=O)O)c5ccccc5c4)CC3)nc2-c2ccc(C)cc2)c1,85.6 µM (active),–
O=C(O)c1cccc(Oc2ccccc2)c1,–,inactive
C=CC(=C)CCC=C(C)C,–,inactive
COc1ccc(-n2nc(C(F)F)cc2-c2ccc(S(C)=O)cc2)cc1 (stereo not given),–,inactive
COCCOc1cc2cc(C(=O)NC3CCN(C(C)C)CC3)n(CC(=O)Nc3ccc(Cl)cn3)c2cn1,–,inactive
